Rows were chosen to be rich in hits. Some 1.1% of all compounds tested hit in one or more screens of this group.
BJeLR viability: BJeLR cell viability loss; BJeLR (HRASV12) viability, CellTiter-Glo ATP luminescence, 48 h; AID 1554; inhibition, % (test concentration not listed); actives 0.17% (n = 300,000); in the data active = inhibition above about 50%; inconclusive = no clear call, values can overlap the other calls
MazEF act: increases E. coli MazEF RNase cleavage of RNA; actives 0.32% (n = 350,000); AID 504720; activation, % at 20 µM; FAM/BHQ RNA-DNA oligo cleavage fluorescence, 5 h; in the data active = activation above about 50%
Target sequence (P0AE70 whole entry, looked up): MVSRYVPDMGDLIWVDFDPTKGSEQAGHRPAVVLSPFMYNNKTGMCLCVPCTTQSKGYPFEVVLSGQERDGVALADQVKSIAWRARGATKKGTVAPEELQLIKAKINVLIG
PrPC TRFRET: cell surface PrPC inhibition, primary TR-FRET screen; inhibition, % at 13.8 µM; TR-FRET read-out; actives 0.43% (n = 370,000); P04156; in the data active = inhibition above about 24%; note: 0% = median of the test wells and 100% = reference compound wells
PrP UTR inh: inhibition of PrP 5' UTR reporter expression. cell-based PrP 5' UTR mRNA reporter, plate reader. inhibition, % (concentration not given with the values). actives 0.35% (n = 340,000). AID 488862; in the data active = inhibition above about 52%; note: 0 = median of the neutral control wells
PrP UTR cherry: prion 5' UTR mRNA inhibition, cherry-pick retest; actives 48% (n = 1,100); AID 504592; shares compounds with PrP UTR inh; inhibition, % at 2.5 µM; cell-based prion protein 5' UTR reporter, plate reader; in the data active = inhibition above about 54%; inconclusive = no clear call, values can overlap the other calls
* hit, by the source's call; ? = inconclusive; . = not tested or not shown.

SMILES	BJeLR viability	MazEF act	PrPC TRFRET	PrP UTR inh	PrP UTR cherry
C[C@@H]1CN(C(=O)OC(C)(C)C)CCN1c1ccc(N2CC[C@@H](O)C2)c(C#N)c1	.	.	16	.	.
COc1ccc([N+](=O)[O-])c(S(=O)(=O)c2ccc(Cl)cc2)n1	5	4	0	-25	.
C(=N\Nc1nc2ccccc2[nH]1)/c1ccccc1	-8	-4	4	55*	-56
COc1cccc(-c2ccc3ncnc(NCc4cc(C)cs4)c3c2)c1	.	3	-9	61*	-3
COc1ccccc1Cc1c(-c2ccc(F)cc2)nc2c3ccccc3ccn12	.	.	-3	.	.
NC(=O)NOCc1ccc(Cl)cc1Cl	2	16	4	-23	.
COC(=O)C1=CO[C@@H](OC2OC(CO)C(O)C(O)C2O)[C@@H]2[C@@H](C)[C@@H](O)C[C@H]12 (stereo partly drawn)	-14	-7	-1	-3	.
O=C1CCCC2=C1C1(CCCC1)N=C(Nc1nc3cc(Br)ccc3o1)N2	.	.	1	.	.
CCN(CC)c1ccc(/C=N/N=C(N)N)c(O)c1	48	32	6	62*	90*
CCOC(=O)/C=c1\s/c(=C\c2c(OCC)ccc3ccccc23)c(=O)n1CC(=O)NCC1CCCO1 (stereo not drawn)	0	-17	-11	-18	.
CC(=O)OC1CC(OC2C(O)CC(OC3C(O)CC(OC4CCC5(C)C(CCC6C5CCC5(C)C(C7=CC(=O)OC7)C(O)CC65O)C4)OC3C)OC2C)OC(C)C1OC1OC(CO)C(O)C(O)C1O (stereo not drawn)	.	-9	0	94*	68*
COc1cccc2sc(Nc3nnc(-c4cccs4)o3)nc12	23	2	4	-22	.
COc1ccc(NC(=O)C/C(C)=N/NC(=O)c2ccncc2)c([N+](=O)[O-])c1	-4	-3	-16	54*	-17
Cc1ccc(S(=O)(=O)N2CCCc3nc(-c4ccc(F)cc4)ccc32)cc1	.	.	9	.	.
FC(F)(F)c1ccccc1-n1ccnc1	.	6	-1	60*	0
CCOc1ncccc1C(=O)N1CCN(c2cccc(C)c2C)CC1	39	-7	6	70*	86*
CN(Cc1ccccc1)C(=O)c1ccc(NC(=O)Cc2ccc(NC(=O)C3CCCN(C(=O)C4CC4)C3)cc2)cc1 (stereo not drawn)	.	-7	-3	86*	-11
CN(C)c1ccc(/C=C2\SC(=O)N(CCc3nnc(N)s3)C2=O)cc1	1	-94	-11	56*	76*
C=CCN1C(=O)c2n[nH]c(COC)c2C1c1ccc(C)cc1 (stereo not drawn)	.	.	-2	.	.
CC(=O)O[C@@]12CO[C@@H]1C[C@@H](O)[C@@]1(C)C(=O)[C@H](O)C3=C(C)[C@@H](OC(=O)[C@H](O)[C@@H](NC(=O)c4ccccc4)c4ccccc4)C[C@@](O)([C@@H](OC(=O)c4ccccc4)C12)C3(C)C (stereo partly drawn)	34	3	7	21	.
CCOC(=O)c1ccc2[nH]c(C)c(CCC(C)=O)c(=O)c2c1	9	8	1	-16	.
CCN(CC)CCNC(=O)c1c(O)c2cc(OC)c(OC)cc2[nH]c1=O	25	12	-1	72*	-7
c1ccc2ncccc2c1	.	6	.	63*	6
CCCN(CCC)C(=O)c1ccc2c(=O)n(Cc3ccco3)c(=S)[nH]c2c1	-1	2	1	83*	17
O=c1c2ccccc2oc2cc(C#CC3(O)CCCCC3)ccc12	7	6	4	70*	55*
SMILES	BJeLR viability	MazEF act	PrPC TRFRET	PrP UTR inh	PrP UTR cherry
C[C@H]1C(=O)[C@]23C[C@H]1CC[C@H]2[C@]1(C)[C@@H](O)CC[C@@](C)(C(=O)O)[C@H]1C[C@@H]3O	.	.	-3	.	.
Cn1nnc2cc(C(=O)NC3CCCCC3)ccc21	0	9	-2	75*	83*
COc1cc([N+](=O)[O-])ccc1NC(=O)COC(=O)C=C(C)C	5	0	-13	61*	-22
CN=C1NC(=O)/C(=C\c2cc(C)n(-c3ccccc3F)c2C)S1	.	.	12	.	.
CCC1(c2ccccc2)NC(=S)N(c2ccc(C)cc2)N1 (stereo not drawn)	-9	1	2	76*	-52
O=C(NNc1ccccn1)C(c1ccccc1)c1ccccc1	0	7	-5	-9	.
CCOC(=O)C1=CN(CC2CCCCC2)CCC1=O	.	5	-2	84*	14
CN1CCCCC(NC(=O)c2cccc([N+](=O)[O-])c2)C1=O (stereo not drawn)	.	.	-14	.	.
Cc1cc(C(=O)CSc2nnc3ccccn23)c(C)n1-c1ccccc1	-3	-3	-7	67*	85*
Cc1cccc(NC(=S)N/N=C/c2ccc(Cl)c([N+](=O)[O-])c2)c1	-8	4	-9	-9	.
CC(=O)Nc1ccc(SCC(=O)c2cc(C)n(Cc3cccs3)c2C)cc1	-1	8	3	61*	36
